Assay results: PubChem BioAssay AID2284168 (EPA ToxCast)
Calls of active or inactive are those of the source. Rule for the calls: active = hit-call score of the fitted dose curve at least 0.9, where 1 is the maximum; inactive = score below 0.9.

What follows are compounds tested against human Opioid Receptor delta (DOP) Agonism, OPRD1 (gene 4985) (UniProt P41143) (assay: ERF_FR_GPCR_hOPRD1: Eurofins (ERF) G Protein-Coupled Receptor (GPCR) Radioligand Binding LeadHunter Assay for human Opioid Receptor delta (DOP) Agonism).
human Opioid Receptor delta (DOP) Agonism, OPRD1 (gene 4985), sequence (P41143 whole entry, looked up): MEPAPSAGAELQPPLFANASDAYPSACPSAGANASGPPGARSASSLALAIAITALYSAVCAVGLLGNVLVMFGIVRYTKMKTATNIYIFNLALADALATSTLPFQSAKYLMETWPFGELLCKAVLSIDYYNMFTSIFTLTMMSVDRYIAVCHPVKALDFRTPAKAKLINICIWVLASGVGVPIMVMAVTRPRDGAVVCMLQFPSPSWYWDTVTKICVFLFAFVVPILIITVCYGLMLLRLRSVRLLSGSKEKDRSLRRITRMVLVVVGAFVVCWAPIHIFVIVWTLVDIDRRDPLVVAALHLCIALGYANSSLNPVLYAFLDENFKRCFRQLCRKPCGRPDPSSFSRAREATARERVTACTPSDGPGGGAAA
Procedure: ERF_FR_GPCR_hOPRD1 is a biochemical, single-readout assay that uses extracted gene-proteins in a cell-free assay. Measurements were taken 1 hour after chemical dosing in a 96-well plate. See delta (DOP) Human Opioid GPCR Binding (Agonist Radioligand) Assay, Cerep.ERF_FR_GPCR_hOPRD1 is an assay component calculated from the ERF_FR_GPCR_hOPRD1 assay. It is designed to measure radioligand binding using a type of binding reporter as detected by scintillation counting with radiometry technology.Data from the assay component ERF_FR_GPCR_hOPRD1 was analyzed at the assay endpoint, ERF_FR_GPCR_hOPRD1, in the positive analysis fitting direction relative to DMSO as the negative control and baseline of activity. Using a type of binding reporter, gain-of-signal activity can be used to understand changes in binding as they relate to gene OPRD1. To generalize the intended target to other relatable targets, this assay endpoint is annotated to the gpcr intended target family, where the subfamily is opioid.
Human cells are incubated for 60 minutes at room temprature with [3H]DADLE ligand (0.5 nM) and DPDPE as control inhibitor. Test Sample Requirements: Minimum for 1) Screen: 60 ul of 10 mM stock -OR- 1 mg (pre-weighed) for 10 uM final testing. 2) Dose Response: 90 ul of 10 mM stock -OR- 1 mg (pre-weighed) for a top concentration at 10 uM.

Row | SMILES | AC50
1 | O=C(/C=C/c1ccc(O)cc1)CC(=O)/C=C/c1ccc(O)cc1 | 1.5 µM (active)
